Experimental data published in PubChem BioAssay AID1813 (Broad Institute, 2009).
Among all 300,000 compounds or so, about 2,500 (0.83%) were called active. This is one part of a sample in which actives are shown more often than they occur. Unmarked numbers belong to inactive results. Cut-off read from the data, not from the text of the source: active = inhibition above about 60%; inconclusive = no clear call, values can overlap the other calls; inactive = below that.

Experiment: 5' untranslated region of α-synuclein, MLPCN primary screen (AID 1813);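 note: H4 neuroglioblastoma cells stably carrying SNCA 5'UTR luciferase fusion; 0% = DMSO wells and 100% = positive control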
Details: alpha-synuclein 5'UTR reporter, inhibitor activity; stronger effect = higher value; tested at 7.5 µM

Compound	inhibition
Cc1ccc(Cl)cc1NC(=O)c1ccccn1	-44%
COc1ccc(/C=C/C(=O)Nc2cccnc2)cc1OC	-72.4%
CN(CC(=O)NCc1ccncc1)S(=O)(=O)c1ccc(Br)cc1	-15.9%
COc1ccc(-c2nc(-c3ccccc3)no2)c(OC)c1	68.9% (active)
COc1ccc(/C=C/C(=O)Nc2ccc(C)cc2)cc1S(=O)(=O)N1CCOCC1	-60%
CC(=O)Nc1nonc1-c1nc2ccccc2n1Cc1ccccn1	19%
Cc1ccc(C(C)C)c(OCc2nnc(SCC(=O)Nc3nccs3)n2C)c1	-2.72%
Cc1cc(C(=O)N/N=C/c2cc([N+](=O)[O-])cc(C)c2O)n[nH]1	-3%
CN1c2ccc(C=O)c3c(C=O)ccc(c23)N(C)C1(C)C	67% (active)
Cc1cc(NC(=O)C(C)N2C(=O)c3ccccc3S2(=O)=O)no1 (configuration not stated)	-18.2%
CCc1ccc2nc(N(CCCN(C)C)C(=O)c3ccc4c(c3)OCCO4)sc2c1	-34.6%
COc1ccc(S(=O)(=O)NCC(c2ccc(C)cc2)N2CCN(C)CC2)cc1OC (configuration not stated)	-8.67%
COc1ccc(/C=C2\SC(=S)N(CCCC(=O)NC3CCCC3)C2=O)cc1OC	83.7% (active)
C(=N\Nc1ccc2ccccc2n1)/c1ccc2c(c1)OCO2	88.2% (active)
COC(=O)c1c(NC(=O)COc2ccc(Cl)cc2Cl)sc2c1CC(C)(C)NC2(C)C	102% (active)
CCOCCCN(C)C1CCN(C(=O)c2oc3ccccc3c2NC(=O)COc2cccc(C)c2)CC1	45.5%
COC(=O)c1c(NC(=O)c2ccc(S(=O)(=O)N3CCOCC3)cc2)sc2c1CCN(C(C)C)C2	-85.3%
Cc1cc(Nc2cc(N3CCN(C)CC3)nc(Sc3ccc(NC(=O)C4CC4)cc3)n2)n[nH]1	-50.9%
CCOc1cc(/C=N/NC(=O)CN2CCCCC2)ccc1O	1.96%
COc1ccc(NC(=O)Cn2ncn3c(cc4ccccc43)c2=O)c(OC)c1OC	30%
COCCN1C(=O)C(=O)/C(=C(/O)c2ccc(S(=O)(=O)N3CCOCC3)cc2)C1c1ccc(OC)c(OC)c1 (configuration not stated)	0.0342%
COc1ccc(NS(=O)(=O)c2cc3c(cc2C)N(C(C)=O)CCO3)cc1	11.8%

Compound	inhibition
COc1ccccc1NC(=O)C1=C(C)Nc2nc3ccccc3n2C1c1cccs1 (configuration not stated)	106% (active)
O=C(Nc1ccc(NC(=O)c2ccccc2F)cc1)c1ccccc1F	-42.3%
O=C(CN1CCOCC1)Nc1cccc([N+](=O)[O-])c1	1.99%
COCC(=O)N=Nc1c(O)[nH]c2ccccc12	3.62%
COc1cccc(/C=N/Nc2ncc(C(F)(F)F)cc2Cl)c1O	76.7% (active)
CCCN(CC(=O)Nc1ccc(OC)c(OC)c1)CC(=O)Nc1ccc(F)c(F)c1F	3.66%
CCCc1cc(=O)[nH]c(SCC(=O)c2cc(C)n(CCC)c2C)n1	23.4%
Cc1ccc(Nc2nc(Cl)c(C=O)s2)cc1	-26.4%
COC(=O)CN1C(=O)N/C(=C/c2ccc(OC)c(C)c2OC)C1=O	-8.7%
O=C(CNCc1ccc(F)cc1)Nc1ccccc1-c1ccccc1	16.3%
S=c1[nH]c(-c2cccs2)cn1-c1ccccc1	-60.3%
OCCCNc1nc(-c2ccccc2)c2cc(Cl)ccc2n1	30.4%
CNC(=O)c1csc(Cc2c(Cl)sc3ccc(Cl)cc23)n1	-10.2%
C/C(CC(=O)Nc1ccc(N(C)C)cc1)=N\NC(=O)c1ccccc1F	-40.2%
Cc1nc(-c2nnc(SCC(=O)Nc3cc(C(F)(F)F)cc(C(F)(F)F)c3)n2C)cs1	15.6%
COc1ccc(NC(=O)C(C)SCc2ccccc2)cc1 (configuration not stated)	-18.2%
CSc1nnc2ccc(-c3ccc(C)cc3)nn12	16.4%
CCN(CC)c1ccc(/C=N/NC(=O)c2cnccn2)c(O)c1	72.3% (active)
Cc1ccc2sc(N(CCN(C)C)C(=O)/C=C/c3cccs3)nc2c1C	-3.93%
Cc1cc(N/N=C\c2ccc(Br)cc2)nc(-n2nc(C)cc2C)n1	25%
O=c1oc2ccccc2cc1-c1cn(-c2ccccc2)c(=S)[nH]1	119% (active)
Cc1ccc2[nH]c(=O)c(CN(C)S(=O)(=O)c3cccc4nonc34)cc2c1	-5.89%

Compound	inhibition
CCOC(=O)CSC1=C(C#N)C(c2sccc2C)CC(=O)N1 (configuration not stated)	75% (active)
CC(C)CNC(=O)COC(=O)c1ccccc1OCC(=O)Nc1ccc(Br)cc1	1.89%
CCCNC(=O)N1CCN(C(=O)NCCC)CC1	8.45%
CCCc1cc(=O)[nH]c(SCC(=O)c2c(N)n(CC(C)C)c(=O)n(C)c2=O)n1	88.3% (active)
CC(=O)c1ccc(NC(=O)CCc2nnc3ccc(NCc4ccco4)nn23)cc1	-95.3%
CCOc1cc(/C=C2\SC(N3CCCC(C)C3)=NC2=O)ccc1O (configuration not stated)	-40.1%
CN(C)c1nc(N)nc(CSc2nnnn2-c2cccc3ccccc23)n1	68.9% (active)
COc1ccc(CCNC(=O)CN(C)S(=O)(=O)c2ccc3nc(C)sc3c2)cc1OC	-0.864%
CCOC(=O)c1ccccc1C(=O)N1CCOCCOCCOCC1	7.43%
S=C(c1ccccc1)N1CCCC1	4.96%
Cc1ccc(/C=C2\SC(=S)N(CCC(=O)Nc3ccc(O)cc3)C2=O)cc1	0.184%
Cc1cc(C(=O)CCl)c(C)n1CC1COc2ccccc2O1 (configuration not stated)	21.1%
C/C(=N\NC(=O)Cc1ccc(Cl)cc1)c1ccccn1	85.6% (active)
CC(C)(C)C(=O)Nc1ccc(-c2cn3cccnc3n2)cc1	-130%
COc1ccc(/C=C/c2noc(-c3ccccc3OC(C)=O)n2)cc1	-34.8%
CC[C@]1(O)C[C@@H]2CN(CCc3c([nH]c4ccccc34)[C@@](C(=O)OC)(c3cc4c(cc3OC)N(C)[C@H]3[C@@](O)(C(=O)OC)[C@H](OC(C)=O)[C@]5(CC)C=CCN6CC[C@]43[C@@H]65)C2)C1	77.2% (active)
O=C(NCCN1C(=O)C2C3C=CC(C3)C2C1=O)Nc1ccccn1 (configuration not stated)	-5.4%
CCCC1=Nc2cc(C(=O)NCc3ccco3)ccc2Sc2ccccc21	87.6% (active)
CCNC(=S)N1CCC(c2nc3cc(C)c(C)cc3[nH]2)CC1	-15.5%
Cc1ccc(C)c(S(=O)(=O)Nc2cc(C)on2)c1	-13.8%
CSc1nnc(NC(=O)c2nc(S(=O)(=O)Cc3ccc(C)cc3)ncc2Cl)s1	-15.6%
COc1cc2c(cc1OC)C(c1ccncc1)CC(=O)N2 (configuration not stated)	21.6%

Compound	inhibition
C/C(=N\NC(=O)c1ccccc1F)c1ccccn1	83% (active)
Cc1ccccc1-c1ccc(Nc2ccc(C(=O)N3CCOCC3)cc2)nn1	10.1%
O=C(Cc1ccccc1)N1N=C(c2ccncc2)CC1(O)C(F)(F)F (configuration not stated)	18.6%
CC(C)n1c(CN2CCN(Cc3ccccc3)CC2)nc2ccccc21	9.23%
CCOC(=O)c1c(C)[nH]c(C)c1S(=O)(=O)NCCCc1ccco1	0.398%
COc1ccc(-c2oc3ncn(Cc4ccco4)c(=N)c3c2-c2ccc(OC)cc2)cc1	36%
COc1ccccc1N=Cc1c(O)c2ccccc2oc1=O	3.79%
Cc1oc(-c2ccccc2Cl)[n+]([O-])c1C	34.1%
CC(C)(C)c1ccc(C(=O)NCc2ccco2)cc1	-180%
CCCCN(C(=O)c1ccc(C)o1)c1c(N)n(CCCC)c(=O)[nH]c1=O	11.8%
CC(NC(=O)c1cccc2ccccc12)c1ccc2c(c1)CCCC2 (configuration not stated)	5.38%
CCCCCN(C(=O)NC(=O)Nc1cccc(C)c1C)S(C)(=O)=O	-23.1%
Brc1ccc2c(c1)[C@H]1OCC[C@H]1[C@@H](c1cccs1)N2	72.2% (active)
NS(=O)(=O)c1ccc(NC2=CC(c3ccc(F)cc3)N(c3ccc(S(N)(=O)=O)cc3)C2=O)cc1 (configuration not stated)	15.1%
OCCC1CN(Cc2ccc3nsnc3c2)CCN1C1CCCCC1 (configuration not stated)	-4.85%
CCCCCc1ccc(-c2cn(Cc3ccc4ccccc4c3)nn2)cc1	-16.4%
O=C(CN1C(=O)c2ccccc2S1(=O)=O)NC1CCCCC1	6.72%
Cc1nnc(N/N=C/C2CC=CCC2)[nH]c1=O (configuration not stated)	-14.7%
Cc1ccc(-c2nc(-c3ccncc3)no2)c(C)c1	-108%
CCN(CC)CCN(C(=O)c1ccc(S(=O)(=O)N2CCOCC2)cc1)c1nc2cc3c(cc2s1)OCCO3	-15.5%
CCOC(=O)N1CCN(C(=O)C(=O)Nc2sc3c(c2C#N)CC(C)(C)OC3)CC1	-17.6%
